Out of some 4,800 compounds screened, about 410 (8.5%) showed an effect of 50% or more. The entries come from a sample that favours strong results as a whole.
Each compound was assayed on Plasmodium falciparum (assay: Confirmatory screen in NF54 pLDH assay, in single point, at 2uM, 72h). Conditions: timepoint 72 hour.
Format: functional, Erythrocyte

Row | SMILES | % Inhibition [%]
1 | COc1ccc(N2CCN(Cc3cc(-c4ccc(Cl)cc4)no3)CC2)cc1 | -19
2 | CCOc1c(CNC(C)(C)CC(C)(C)C)cccc1OC | 5
3 | C#CCNC(=O)[C@H](C#N)c1nc(C)c(C)s1 | 10
4 | Cc1nn(C)c(C)c1-c1cc(C(=O)Nc2cc(F)ccc2F)c2c(C)nn(C)c2n1 | 2
5 | COc1cc2c(cc1OC)CN(C(=O)c1cccc(N3C(=O)C(C)(C)CS3(=O)=O)c1)CC2 | 3
6 | Cc1ccc(-n2c(=O)c3sccc3n(CC(=O)NCc3ccc(F)cc3F)c2=O)cc1C | -20
7 | O=C(Nc1nnc(C2CC2)s1)[C@@H]1Cc2ccccc2O1 | 5
8 | OCCNCc1ccc(Cl)cc1Cl | 6
9 | CC1(C)C(=O)NCCN1C(=O)c1ccc2nccnc2c1 | 9
10 | CCOc1cccc(NCc2c(N)ncnc2OC)c1 | 13
11 | CC(C)c1ccc(Oc2cnn(-c3cccc(Cl)c3)c(=O)c2Nc2cccc(C(=O)NC3CC3)c2)cc1 | 54
12 | C[C@@]1(C(=O)NCc2ccccc2)Cn2nc(-c3ccccc3)cc2C(=O)N1c1ccc2c(c1)OCCO2 | 36
13 | CCCCn1nnc(N(C(=O)c2cccc3c(Br)cccc23)C(=O)c2cccc3c(Br)cccc23)n1 | 0
14 | COc1cc(CC2CN(C(=O)c3cscn3)C2)cc(OC)c1 | 3
15 | CC[n+]1c(/C=C/N(C)c2ccccc2)oc2ccccc21 | 76
16 | C[C@](O)(CCc1ccccc1)C(=O)NCCc1ncc[nH]1 | 6
17 | Cc1ccnc(Nc2ccc(N3CCNCC3)nn2)c1 | 65
18 | Cc1ccc(F)cc1NC(=O)N1CCC12CCC2 | 11
19 | CCOC(=O)c1c(CN2CCOCC2)n(-c2ccc(C)cc2)c2ccc(Oc3nccc(Nc4ccccc4)c3C#N)cc12 | 7
20 | N#CCC(=O)NC1CCC(CC2CCC(NC(=O)CC#N)CC2)CC1 (configuration not stated) | -2
21 | COc1cccc(Oc2nc(N3CCN(C)CC3)nc3c2CN(C(=O)Nc2ccccc2)CC3)c1 | 10
22 | CC(C)(C)n1ncc2c1NC(=O)C[C@@H]2c1c(F)cccc1Cl | -19
23 | COc1cccc(CNCCCN2CCOCC2)c1OCc1ccc(Cl)cc1Cl | 12
24 | COc1ccc(-[n+]2c(-c3ccccc3)cn3c2CCC3)cc1 | 59
25 | COc1ccccc1C1CC1c1nc(CC(=O)NC2CCCC2)no1 (configuration not stated) | -5
26 | COCCN(CC1CN(Cc2ccccc2OC)CC1c1ccccc1OC)C(=O)COC (configuration not stated) | 0
27 | CCn1ncc(C(=O)n2nc(C)cc2C)c1C | 10

Source: ChEMBL document CHEMBL4888484, “Replenishing the malaria drug discovery pipeline: Screening and hit evaluation of the MMV Hit Generation Library 1 (HGL1) against asexual blood stage Plasmodium falciparum ,using a nano luciferase reporter read-out” (2022)
